From PubChem BioAssay
Compounds with a hit are over-represented: about 4.7% of the library has one in this group of screens.
TRHR ag = qHTS for Small Molecule Agonists and Allosteric Enhancers of Human TRH Receptor: Primary Screen for Agonists; Thyrotropin-releasing hormone receptor (Homo sapiens), P34981; TRHR cells, calcium flux fluo-8, FDSS agonist mode; activation, % at 2 µM; actives 0.18% (n = 360,000); AID 493084, 2011
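Fluo-8-loaded TRHR cells; 10 s baseline, compound added, kinetic Ca2+ fluorescence read 1/s, agonist mode.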
D1 ag = Allosteric Agonists of the Human D1 Dopamine Receptor: qHTS; activation, % at 2 µM; HEK293 T-REx D1 cells, calcium flux, agonist mode; actives 1% (n = 360,000); D(1A) dopamine receptor (Homo sapiens), P21728
Target sequence (P21728 whole entry, looked up): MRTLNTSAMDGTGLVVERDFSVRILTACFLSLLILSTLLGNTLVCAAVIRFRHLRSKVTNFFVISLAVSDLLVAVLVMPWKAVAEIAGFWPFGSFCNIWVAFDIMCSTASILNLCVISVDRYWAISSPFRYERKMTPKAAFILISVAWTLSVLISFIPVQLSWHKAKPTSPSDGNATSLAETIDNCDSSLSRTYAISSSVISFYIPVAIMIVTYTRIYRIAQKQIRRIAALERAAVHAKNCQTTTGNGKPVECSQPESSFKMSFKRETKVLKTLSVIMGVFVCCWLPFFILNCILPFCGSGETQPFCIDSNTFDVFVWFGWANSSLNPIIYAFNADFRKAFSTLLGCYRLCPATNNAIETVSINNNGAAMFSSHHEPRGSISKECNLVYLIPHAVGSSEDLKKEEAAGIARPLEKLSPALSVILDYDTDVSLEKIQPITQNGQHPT
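Tetracycline-induced HEK293 TREx D1 cells, force-coupled to calcium signalling, were dye-loaded with a no-wash calcium kit. Compound was pin-added after a 10 s baseline. Fluorescence was read kinetically at 1 cycle/s for 180 s, with calcium rises flagged as agonism.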
D1 PAM = Potentiators of Human D1 Dopamine Receptor: qHTS. AID 504651, 2011. potentiation, % at 10 µM. D(1A) dopamine receptor (Homo sapiens), P21728. actives 0.036% (n = 360,000). HEK293 TREx D1 cells, calcium flux, dopamine EC20 potentiation; in the data active = potentiation above about 30%
TRHR PAM = qHTS for Small Molecule Agonists and Allosteric Enhancers of Human TRH Receptor: Primary Screen for Enhancers; Thyrotropin-releasing hormone receptor (Homo sapiens), P34981; TRHR cells, fluo-8 calcium fluorescence, EC20 TRH enhancement; enhancement, % at 2 µM; actives 0.66% (n = 360,000); AID 493056, 2011; in the data active = enhancement above about 30%
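Enhancer read-out: after compound pinning and an initial kinetic agonist-mode read, an EC20 of TRH (10 nM final) was injected and fluo-8 calcium signal (Ex 480/Em 530) followed at 1 s/cycle for 100 cycles in TRHR-expressing cells.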
D1 antagonist = Antagonist of Human D 1 Dopamine Receptor: qHTS; D(1A) dopamine receptor (Homo sapiens), P21728; HEK293 TREx D1 cells, calcium flux, dopamine EC80; active compounds read low; activity change, negative = inhibition, % at 10 µM; actives 3.2% (n = 360,000); in the data active = activity change below about -30%
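Calcium flux readout: force-coupled, inducible Hek293 Trex D1 line, cells induced overnight at 30 C with tetracycline, dye-loaded 30–90 min at RT. Antagonism scored against EC80 dopamine challenge given 180 s after compound.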
Each line names hits and unclear results; the compound was inactive in the other large screens; ! = not confirmed by another sample. Cut-off read from the data, not from the text of the source, unless noted: active = activation above about 30%; inactive = the rest.

O=C(O)c1ccccc1C(=O)c1ccc(Br)s1	D1 antagonist -34
CCOC(=O)c1cccc(NC(=O)C2CCN(S(=O)(=O)c3cn(C)cn3)CC2)c1	none
CCOc1ccccc1NC1(c2ccccc2)C(=O)c2ccccc2C1=O	none
COc1ccc2c(c1)c1c(c(=O)n(CCc3ccccc3)c(=O)n1Cc1cccc(F)c1)n2C	none
CCCc1ncc(CN2CCCC(C(=O)Nc3ccc(-c4cccc(OC)c4)cc3)C2)cn1 (configuration not stated)	none
O=[N+]([O-])c1ccccc1S(=O)(=O)N1CCN(C2CCN(Cc3ccccc3)CC2)CC1	TRHR PAM 31
O=C(CNC(=O)c1ccccc1)OC(CCc1ccccc1)C(=O)Nc1cc(C(F)(F)F)ccc1Cl (configuration not stated)	D1 antagonist -37
Cc1ccc(NC(=O)CN2C(=O)COc3ccc(S(=O)(=O)NC4CCCC4)cc32)cc1N(C)C	none
C=CCn1c(SCc2ccc(F)cc2)nnc1-c1sc2nc(C)cc(C)c2c1N	D1 antagonist -38
Cc1c(/C=N/NC(=O)C(C)(C)Oc2ccc(Cl)cc2)cnn1C	none
O=C(c1ccco1)N1N=C(c2ccccc2)CC1c1ccc2nccnc2c1 (configuration not stated)	none
COc1cc(Cl)c(C)cc1Nc1nc2ccccc2c2nnc(C)n12	TRHR PAM 33
O=C(CN1C(=O)c2cccnc2Oc2ccc(Cl)cc21)NCCCN1CCCCC1	D1 antagonist -38
CN(C)c1ccc(C2C3CCCc4ccccc4C3=NN2C)cc1 (configuration not stated)	none
Cc1cc(-n2cnc(-c3cn[nH]c3C)n2)no1	none
CCOc1ccc(NC(=O)Cn2c(=O)n(CCc3ccccc3)c(=O)c3c4c(sc32)CCCC4)cc1	D1 antagonist -36
CNC(=O)CCCN1C(=O)c2cccnc2Sc2ccccc21	none
CCOc1ccc(NS(=O)(=O)c2ccc(C(=O)NCC3(N4CCCCC4)CCCCC3)cc2)cc1	D1 ag 31
O=C(CC1CCCC1)Nc1cccc(Br)c1	D1 antagonist -38
O=C(CCCn1ccc2cc(S(=O)(=O)N3CCCC3)ccc21)NCc1ccc(Cl)cc1	none
COc1ccc(S(=O)(=O)NCCS(=O)(=O)N2CCN(c3ccccc3F)CC2)cc1	D1 antagonist -38.4
Cc1cccc(N2CCN(S(=O)(=O)c3ccc(S(=O)(=O)N4CCCC4)cc3)CC2)c1C	none
O=C(COc1ccccc1F)Nc1ccccc1OCc1cc(=O)n2ccccc2n1	none
Cc1ccc2nc(SCc3nc(-c4ccc(Cl)cc4)no3)[nH]c2c1	none
COC(=O)c1cc(S(=O)(=O)N2CCN(c3ccc(C(C)=O)cc3)CC2)c[nH]1	D1 antagonist -32
COc1ccc(-c2cn3nc(N4CCCC(C(=O)Nc5cccc(Cl)c5C)C4)sc3n2)cc1 (configuration not stated)	none
Cc1ccc(NC(=O)Nc2ccon2)cc1Cl	D1 antagonist -30.8
Cc1ccc(S(=O)(=O)c2cnc(SCC(=O)Nc3cccc(Cl)c3)nc2N)cc1C	none
O=C(CSc1ncnc2sc3c(c12)CCCC3)c1ccccc1	none
Cc1cccc(C)c1OCc1cc(C(=O)N2CCC(c3ccncc3)CC2)no1	D1 antagonist -42
CC(C)c1nc(SCC(=O)Nc2ccc(N3CCOCC3)cc2)c2ccccc2n1	none
NS(=O)(=O)c1cccc(NC(=O)Cc2ccc(Cl)c(Cl)c2)c1	none
COc1ccc(-c2noc(COc3ccc(Br)cc3C)n2)cc1OC	D1 ag 33
CCN1CCN(CCNC(=O)c2ccc3nc(-c4cccc(C)c4)c(-c4cccc(C)c4)nc3c2)CC1	D1 ag 63
Cc1cccc(-n2ccnc2SCC(=O)Nc2ccccc2C(F)(F)F)c1	D1 antagonist -40
O=C(Nc1ccc(Cl)cc1)N1CCC(c2ccccc2)C1 (configuration not stated)	D1 antagonist -33.1!
